Experimental findings from PubChem BioAssay are described below.

Test [1] can be described thus: small molecules captured by biotinylated probe aFSTL3 – biochemical, small-molecule microarray, fluorescence 635/667, stem cell growth factor project, primary screen (AID 1064).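 Note: measures binding of the biotinylated anti-FSTL3 antibody to printed compounds.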 To be noted: higher = more signal.
Test [2] can be described thus: binders from COS7 lysate, DM2A8 probe, primary screen, torsin A project, cell lysate, small-molecule microarray, fluorescence 635/667 (AID 1065). To be noted: higher = more signal, COS7 lysate expressing mutant human TOR1A.
The nature of test [3]: small molecules captured by biotinylated probe aFGF2 – biochemical, small-molecule microarray, fluorescence 635/667, stem cell growth factor project, primary screen (AID 1067).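 Note: measures binding of biotinylated aFGF2 protein to printed compounds on slides; z-score merges feature fluorescence and signal-to-noise across triplicate slides.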 To be noted: higher = more signal.
The nature of test [4]: small molecules captured by biotinylated probe aFGF10 – biochemical, small-molecule microarray, fluorescence 635/667, stem cell growth factor project, primary screen (AID 1071).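 Note: score merges 667 nm spot intensity and signal to noise from triplicate slides.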 As to conditions: higher = more signal.
Test [5] deals with Neurogenic locus notch homolog protein 2 (Homo sapiens) (UniProt Q04721). Kind of test: small molecules binding Notch2 protein – biochemical, small-molecule microarray, 635 nm fluorescence, stem cell growth factors, primary screen (AID 1073). As to conditions: higher = more signal.
The target of test [6] is Pro-neuregulin-1, membrane-bound isoform (Homo sapiens) (UniProt Q02297). Kind of test: small molecules binding neuregulin-1 protein – biochemical, small-molecule microarray, fluorescence 635/667, psychiatric disease protein project, primary screen (AID 1075).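 Note: score combines 667 nm spot fluorescence with signal to noise.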 As to conditions: NRG1 binding, 635 nm fluorescence, higher = more signal.
Sequence of Pro-neuregulin-1, membrane-bound isoform (Homo sapiens) (Q02297 whole entry, looked up, the tested form may be a part, canonical isoform): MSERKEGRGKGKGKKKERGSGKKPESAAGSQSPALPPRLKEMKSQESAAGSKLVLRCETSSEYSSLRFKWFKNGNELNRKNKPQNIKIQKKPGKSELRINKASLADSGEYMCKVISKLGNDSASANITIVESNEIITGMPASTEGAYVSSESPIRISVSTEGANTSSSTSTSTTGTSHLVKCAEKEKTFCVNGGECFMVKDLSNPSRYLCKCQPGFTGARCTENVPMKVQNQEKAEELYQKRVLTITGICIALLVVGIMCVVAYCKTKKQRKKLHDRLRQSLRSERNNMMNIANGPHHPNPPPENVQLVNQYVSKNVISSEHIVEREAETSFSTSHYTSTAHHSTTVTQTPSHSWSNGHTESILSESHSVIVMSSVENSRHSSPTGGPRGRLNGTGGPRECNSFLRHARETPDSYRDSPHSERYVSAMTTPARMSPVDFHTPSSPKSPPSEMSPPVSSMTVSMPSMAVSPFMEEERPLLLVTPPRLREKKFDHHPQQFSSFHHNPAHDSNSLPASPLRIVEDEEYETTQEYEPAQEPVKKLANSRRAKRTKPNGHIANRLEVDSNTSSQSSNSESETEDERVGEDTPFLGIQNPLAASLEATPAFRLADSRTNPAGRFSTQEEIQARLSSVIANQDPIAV
Test [7] deals with Neuregulin-1 EGF-like domain. As to the kind of experiment: small molecules binding NRG1 EGF domain – biochemical, small-molecule microarray, 635 nm fluorescence, primary screen (AID 1081).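 Note: binding of the protein to compounds printed on small-molecule microarray slides.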 As to conditions: higher = more signal.
The nature of test [8]: FRG1 expression reporter modulators in myotubes – cell-based, C2C12 myotubes, firefly/Renilla luciferase, luminescence, FRG1 inhibition for FSHD, primary screen (AID 1084). As to conditions: FRG1 promoter luciferase, higher = more signal, called active from +8 up or from −8 down.
The nature of test [9]: small molecules captured by biotinylated probe aFST – biochemical, small-molecule microarray, fluorescence 635/667, stem cell growth factor project, primary screen (AID 1086).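 Note: score merges 667 nm fluorescence with signal-to-noise of each printed compound spot.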 As to conditions: higher = more signal.
Test [10] is described as follows: binders of probe aHhip on microarray, primary screen, stem cell growth factor project, biochemical, small-molecule microarray, fluorescence 635/667 (AID 1087).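 Note: score merges spot fluorescence at 667nm with spot signal to noise ratio.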 To be noted: higher = more signal.
Test [11] relates to PRMT1 (protein arginine N-methyltransferase 1). Kind of test: small molecules binding arginine methyltransferase PRMT1 – biochemical, small-molecule microarray, 635 nm fluorescence, primary screen (AID 1088).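 Note: binding of Prmt1 protein to compounds spotted on small-molecule microarray slides.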 As to conditions: higher = more signal.
Test [12] in a line: growth effects on S. cerevisiae YJM789 – YJM789 clinical isolate, OD600, 24 h, basal, primary screen (AID 1089).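 Note: growth of clinical yeast isolate S. cerevisiae YJM 789 seeded 1000 cells per well; test concentration not given here.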 To be noted: higher = more signal, called active from +8 up or from −8 down.
Test [13] can be described thus: S. pombe growth modifiers, basal conditions – strain 972, OD600, 24 h, no modulator, primary screen (AID 1090).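 Note: basal condition with compound alone and no growth modifier present; test concentration not given here.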 As to conditions: S. pombe 972 growth, higher = more signal, called active from +8 up or from −8 down.
The nature of test [14]: budding yeast growth modifiers under rapamycin – strain BY4716, OD600, 96 h, primary screen (AID 1091). Note: test concentration not given here. To be noted: S. cerevisiae BY4716 + rapamycin, higher = more signal, called active from +8 up or from −8 down.
Test [15] concerns the target Torsin-1A-interacting protein 2 (Homo sapiens) (UniProt Q8NFQ8). Kind of test: small molecules binding lysate-expressed LULL1 – cell lysate, human LULL1 lysate, 635/667 nm fluorescence, primary screen (AID 1092).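 Note: probe is lysate of COS7 cells overexpressing human LULL1; score merges per-feature 667 nm fluorescence with signal-to-noise.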 To be noted: small-molecule microarray, hLULL1 lysate binding, 635 nm fluorescence; higher = more signal.
Test [16] in a line: optical density change of DRC41 E. coli – strain DRC41, OD650, 24 h, E. coli filamentation project, primary screen (AID 1093).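 Note: MC1000 strain lacking acrAB efflux and sulA so SOS filamentation is blocked; test concentration not given here.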 To be noted: E. coli DRC41 growth, higher = more signal, called active from +8 up or from −8 down.
A short description of test [17]: probe aLefty2 binding to arrayed compounds – biochemical, biotinylated probe, 635/667 nm fluorescence, primary screen (AID 1094).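 Note: score merges spot fluorescence near 667 nm with spot signal-to-noise ratio.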 As to conditions: small-molecule microarray, higher = more signal.
Test [18] deals with Noggin (protein binding on small-molecule microarray). As to the kind of experiment: small molecules binding Noggin protein – biochemical, 635/667 nm fluorescence, primary screen (AID 1095).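 Note: score merges 667 nm feature fluorescence with signal to noise over triplicate slides.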 To be noted: 635 nm fluorescence, higher = more signal.
For test [19], the target named is Neurogenic locus notch homolog protein 3 (Homo sapiens) (UniProt Q9UM47). Kind of test: small molecules binding NOTCH3 protein – biochemical, 635/667 nm fluorescence, primary screen (AID 1096). As to conditions: small-molecule microarray, 635 nm fluorescence, higher = more signal.
Sequence of Neurogenic locus notch homolog protein 3 (Homo sapiens) (Q9UM47 whole entry, looked up): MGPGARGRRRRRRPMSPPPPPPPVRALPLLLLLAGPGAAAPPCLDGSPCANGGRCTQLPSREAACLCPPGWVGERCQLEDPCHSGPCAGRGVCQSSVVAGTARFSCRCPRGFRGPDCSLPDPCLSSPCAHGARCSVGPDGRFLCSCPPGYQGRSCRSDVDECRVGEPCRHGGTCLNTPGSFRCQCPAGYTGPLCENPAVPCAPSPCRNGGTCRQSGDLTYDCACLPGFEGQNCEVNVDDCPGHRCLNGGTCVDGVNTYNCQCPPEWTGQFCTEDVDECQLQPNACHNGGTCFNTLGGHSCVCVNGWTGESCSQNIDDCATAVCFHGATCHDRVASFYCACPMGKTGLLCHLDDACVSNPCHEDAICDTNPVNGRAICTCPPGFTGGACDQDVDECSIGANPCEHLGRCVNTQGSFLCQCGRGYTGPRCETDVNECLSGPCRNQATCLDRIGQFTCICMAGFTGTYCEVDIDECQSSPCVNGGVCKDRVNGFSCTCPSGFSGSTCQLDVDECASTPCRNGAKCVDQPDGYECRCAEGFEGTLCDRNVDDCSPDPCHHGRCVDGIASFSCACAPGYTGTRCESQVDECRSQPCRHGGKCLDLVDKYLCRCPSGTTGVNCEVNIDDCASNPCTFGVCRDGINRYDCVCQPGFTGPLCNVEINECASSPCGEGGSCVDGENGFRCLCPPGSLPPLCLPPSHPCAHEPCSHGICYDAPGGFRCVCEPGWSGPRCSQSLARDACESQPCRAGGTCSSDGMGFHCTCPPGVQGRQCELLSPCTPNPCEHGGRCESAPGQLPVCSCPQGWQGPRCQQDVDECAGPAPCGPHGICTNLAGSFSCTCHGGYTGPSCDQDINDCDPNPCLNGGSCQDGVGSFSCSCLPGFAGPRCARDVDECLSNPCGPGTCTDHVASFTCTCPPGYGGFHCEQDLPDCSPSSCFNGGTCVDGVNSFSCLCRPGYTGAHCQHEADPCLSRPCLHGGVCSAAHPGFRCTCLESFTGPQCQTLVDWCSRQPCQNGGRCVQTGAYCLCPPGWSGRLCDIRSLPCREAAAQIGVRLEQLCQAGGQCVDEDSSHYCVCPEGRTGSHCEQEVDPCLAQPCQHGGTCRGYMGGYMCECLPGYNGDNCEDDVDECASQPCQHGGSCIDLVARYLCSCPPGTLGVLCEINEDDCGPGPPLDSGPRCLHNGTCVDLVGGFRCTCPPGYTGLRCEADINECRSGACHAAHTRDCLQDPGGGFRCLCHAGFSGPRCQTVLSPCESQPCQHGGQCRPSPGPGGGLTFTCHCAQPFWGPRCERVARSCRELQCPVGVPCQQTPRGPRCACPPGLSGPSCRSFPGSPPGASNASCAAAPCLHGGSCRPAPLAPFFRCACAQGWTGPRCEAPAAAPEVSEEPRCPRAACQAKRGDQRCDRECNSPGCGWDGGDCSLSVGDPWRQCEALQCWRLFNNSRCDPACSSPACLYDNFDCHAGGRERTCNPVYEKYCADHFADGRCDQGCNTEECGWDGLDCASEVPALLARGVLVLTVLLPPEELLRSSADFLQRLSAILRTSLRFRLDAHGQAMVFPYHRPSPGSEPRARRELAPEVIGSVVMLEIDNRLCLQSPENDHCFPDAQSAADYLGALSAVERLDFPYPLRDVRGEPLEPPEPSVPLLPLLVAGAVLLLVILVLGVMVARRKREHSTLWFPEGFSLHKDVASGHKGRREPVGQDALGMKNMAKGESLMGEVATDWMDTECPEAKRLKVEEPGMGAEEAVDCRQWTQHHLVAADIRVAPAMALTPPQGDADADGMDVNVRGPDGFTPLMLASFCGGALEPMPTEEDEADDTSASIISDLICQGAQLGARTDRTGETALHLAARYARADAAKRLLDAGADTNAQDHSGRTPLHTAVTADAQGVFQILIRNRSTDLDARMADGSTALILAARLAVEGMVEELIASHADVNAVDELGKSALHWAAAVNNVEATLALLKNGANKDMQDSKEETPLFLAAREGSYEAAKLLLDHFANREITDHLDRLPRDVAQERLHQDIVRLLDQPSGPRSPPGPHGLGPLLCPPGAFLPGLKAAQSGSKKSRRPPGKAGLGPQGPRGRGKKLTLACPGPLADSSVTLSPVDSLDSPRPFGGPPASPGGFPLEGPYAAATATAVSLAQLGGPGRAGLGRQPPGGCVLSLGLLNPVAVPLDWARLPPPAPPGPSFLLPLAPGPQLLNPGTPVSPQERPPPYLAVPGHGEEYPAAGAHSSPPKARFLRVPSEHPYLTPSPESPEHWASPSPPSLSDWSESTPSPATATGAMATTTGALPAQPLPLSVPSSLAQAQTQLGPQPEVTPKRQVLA
Test [20] can be described thus: probe aEGFR binding to arrayed compounds – biochemical, biotinylated probe, 635/667 nm fluorescence, primary screen (AID 1097).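 Note: probe is a biotinylated anti-EGFR antibody binding compounds printed on slides; score combines fluorescence near 667 nm and signal to noise of each spot.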 As to conditions: small-molecule microarray, higher = more signal.

Values joined by “and” are separate entries in the source; they are usually repeats but may differ in a detail not shown here. Equal entries are not always repeated. Active and inactive are the calls of the source.

Sequence of Torsin-1A-interacting protein 2 (Homo sapiens) (Q8NFQ8 whole entry, looked up): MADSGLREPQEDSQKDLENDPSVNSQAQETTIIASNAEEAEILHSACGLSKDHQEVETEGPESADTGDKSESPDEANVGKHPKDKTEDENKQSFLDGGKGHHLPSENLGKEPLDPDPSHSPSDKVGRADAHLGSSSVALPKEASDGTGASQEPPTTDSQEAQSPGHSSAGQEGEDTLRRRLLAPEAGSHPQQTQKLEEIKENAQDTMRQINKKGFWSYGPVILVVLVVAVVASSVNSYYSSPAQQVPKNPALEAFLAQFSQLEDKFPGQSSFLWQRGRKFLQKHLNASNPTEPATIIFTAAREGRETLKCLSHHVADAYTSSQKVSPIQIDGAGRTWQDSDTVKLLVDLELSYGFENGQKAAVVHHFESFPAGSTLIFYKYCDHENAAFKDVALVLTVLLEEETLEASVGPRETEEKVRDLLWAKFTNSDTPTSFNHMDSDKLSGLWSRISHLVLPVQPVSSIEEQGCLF

For `CO[C@H]1COC(=O)CC=C[C@@H](C)COC(=O)[C@H](CCSC)NC(=O)CC=C[C@@H]1C`, the composite z-score is -0.638 and -0.893 in [1]; 2.71 and 2.84 in test [2]; 0.561 and -0.386 in test [3]; -0.174 and -0.853 in test [4]; -0.375 and -0.583 in test [5]; -0.591 and -1.25 in test [6]. The composite z-score in [7] is 1.01 and 0.444; in [9] it was 0.536 and 0.0907; in [10], 0.12 and -0.154; in test [11], 1.55 and 1.54; in test [15], -0.649 and -1.15; in test [17] it was -0.114 and -0.0629. For the same compound, the composite z-score in [18] is 1.64 and 2.04; in test [19], 0.593 and 0.59; in [20], 0.49 and 0.59. Besides, the z-score was -0.172 (inactive) and -0.845 (inactive) in test [8]; 0.833 (inactive) and -0.697 (inactive) in [12]; -0.201 (inactive) and -0.712 (inactive) in [13]; 0.35 (inactive) and -0.862 (inactive) in [14]; 0.32 (inactive) and -0.145 (inactive) in test [16].

For `C=CCN(C(=O)C1N(C(C)(C)CO)C(=O)C2C(C(=O)O)C3C=CC21O3)c1ccc(OC)cc1` (stereo not given), the composite z-score is 1.84 and 1.41 in test [1]; -1.16 and -1.03 in [2]; -0.237 and -0.195 in test [3]; -1.49 and -0.243 in test [4]; -1.71 and -1.79 in test [5]; -0.16 and -1.32 in test [6]. Also, the composite z-score in test [7] was 0.493 and -0.364; in test [9], -0.898 and -1.25; in test [10] it was -0.169 and -0.204; in [11], -0.504 and -1.28; in test [15], 0.841 and 0.2; in [17], 0.0499 and 0.0174. Besides, the composite z-score is -2.91 and -3.66 in test [18]; -0.702 and -1.29 in test [19]; -0.263 and -0.315 in test [20]. The z-score is 1.63 (inactive) and -0.0127 (inactive) in test [8]; 0.0659 (inactive) and 1.13 (inactive) in [12]; -1.08 (inactive) and 0.202 (inactive) in [13]; 0.558 (inactive) and 0.921 (inactive) in test [14]; 2.3 (inactive) and 1.15 (inactive) in test [16].

With `CC(C)CON=C1C[C@@H](O)[C@@H](O)[C@@H]2[C@@H]3C(=O)N(c4cccc(Oc5ccccc5)c4)C(=O)[C@@H]3CC[C@H]12`, the composite z-score in test [1] was -0.273; in test [2], 0.459; in [3], -0.179; in test [4] it was 0.253; in [5], 0.547; in [6] it was 0.685. The composite z-score is 0.781 in test [7]; 0.769 in [9]; -0.0645 in test [10]; 0.973 in test [11]; 0.897 in test [15]; -0.136 in test [17]. Further, the composite z-score in [18] was 0.318; in [19], 0.951; in test [20], -0.0549. Besides, the z-score in test [8] is -0.423 (inactive); in test [12] it was 0.097 (inactive); in test [13] it was 0.561 (inactive); in test [14] it was -0.54 (inactive); in test [16], 1.04 (inactive).

For the compound `O=C1NC(=O)C2C1C=CC(C(O)c1ccc([N+](=O)[O-])cc1)N2Nc1ccc(Cl)cc1Cl` (stereo not given), the composite z-score in test [1] is 0.396 and 1.04; in test [2], 0.0888 and 1.29; in [3], -0.0044 and 0.115; in [4], 0.694 and 0.322; in test [5], 1.13 and 0.991; in test [6], 1.18 and 1.78. In addition, the composite z-score was 0.939 and 1.21 in [7]; 0.848 and 1.54 in [9]; -0.226 and -0.236 in test [10]; 0.551 and 0.395 in [11]; 3.3 and 3.03 in test [15]; 0.127 and 0.386 in [17]. The composite z-score in [18] is -0.142 and -0.311; in test [19], 0.843 and 0.588; in [20], 0.0661 and -0.102. Besides, the z-score in test [8] was 0.0748 (inactive) and -0.358 (inactive); in [12], -1.44 (inactive) and -1.78 (inactive); in test [13], -1.46 (inactive) and -1.07 (inactive); in test [14], -0.923 (inactive) and -0.888 (inactive); in test [16] it was 0.33 (inactive) and 0.728 (inactive).
